PubChem BioAssay AID588494 (NMMLSC, 2011)
The list shows a part of the results.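 Rule for the calls: active = response vs DMSO under 50%, meaning signal dropped by over half, treated as fluorescence quencher; inconclusive = no clear call, values can overlap the other calls; inactive = the rest.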

Assay: bead-bound aptamer fluorescence quenching artefacts – biochemical, single concentration, cherry pick 2, flow cytometry, artefact control for GRK2 aptamer binding project, confirmation (AID 588494);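 note: labelled aptamer on streptavidin beads without GRK2 as a quench counter-screen; 100% = bead fluorescence of DMSO wells and lower means quenching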
Conditions: carboxyfluorescein RNA aptamer beads, at 10 µM, active compounds read low

Fluorescence response vs DMSO, inactive:
COc1ccc(Cl)cc1NC(=O)CCS(=O)(=O)c1cc2c(cc1C)NC(=O)CO2 98%, CCN1CCN(C(=O)N[C@@H](C(=O)N[C@@H]2C(=O)N3C(C(=O)O)=C(CSc4nnnn4C)CS[C@H]23)c2ccc(O)cc2)C(=O)C1=O 99%, CCOc1ccc(OCC)c(NC(=O)CCS(=O)(=O)c2ccc(C)cc2)c1 99%, O=C(NC1C2CC3CC(C2)CC1C3)c1ccc(N2CCNCC2)c([N+](=O)[O-])c1 (stereo not given) 101%, O=[N+]([O-])c1ccccc1S(=O)(=O)Nc1cccc2cccnc12 103%, Cc1nnc(SCC(=O)N2c3ccccc3C(C)(c3ccc(Cl)cc3)CC2(C)C)s1 (stereo not given) 100%, CCOCCCNC(=O)c1ccc(CS(=O)(=O)c2cccc(C(F)(F)F)c2)o1 103%, Cc1ccc(S(=O)(=O)CC(=O)Nc2sc(C)c(C)c2C(N)=O)cc1 103%, COc1ccccc1C(=O)N(Cc1ccc(C)o1)C1CCS(=O)(=O)C1 (stereo not given) 98%, CCOC(=O)C1=C(N)N(c2ccc(C)cc2)C2=C(C(=O)CCC2)C1c1cccs1 (stereo not given) 106%, COc1ccc(Cl)cc1NC(=O)CCS(=O)(=O)c1ccc(Br)cc1 101%, O=C(NCCCN1CCCCCC1)c1ccc(N2CCCC2=O)cc1 100%, COCCn1c(N)c(NCc2ccccc2)c(=O)[nH]c1=O 103%, NC(=O)[C@H]1CC2(CC(c3cccc(NC(=O)[C@H]4CCC(=O)N4)c3)=NO2)CN1C(=O)c1ccccc1C(=O)c1ccccc1 (stereo not given in full) 101%, O=C(C1CCCN(S(=O)(=O)c2ccc([N+](=O)[O-])cc2)C1)N1CCCCC1 (stereo not given) 103%, CCOCCc1c(O)nc(SCC(=O)NCc2ccco2)[nH]c1=O 100%, CC1Sc2ccc(S(=O)(=O)CCC(=O)NCc3ccccc3Cl)cc2NC1=O (stereo not given) 100%, COc1cccc(OC)c1C(=O)Nc1ccc(Cc2ccncc2)cc1 98%, COc1cc([N+](=O)[O-])cc([N+](=O)[O-])c1NC(=O)N1CCOCC1 103%, CCc1nn(CCCN2CCN(c3cccc(Cl)c3)CC2)c(=O)n1CCOc1ccccc1 100%, O=C(CCS(=O)(=O)c1ccccc1)NC1CCCC1 94%, CCC(C)(C(=O)NC1CCCCC1)N(C)C(=O)c1ccc2c(c1)OCO2 (stereo not given) 103%, CN=C(Nc1cccc(S(=O)(=O)N2CCOCC2)c1)c1ccccc1 110%, CC1CCN(C(=S)NC2CC3CCC2C3)CC1 (stereo not given) 99%, CC(=O)c1ccc(N2CCN(C(=O)c3ccc4nc[nH]c4c3)CC2)cc1 102%
